# Out of some 290,000 compounds screened, about 3,000 (1%) were called active. Cut-off read from the data, not from the text of the source: active = inhibition mostly above about 36% (no sharp cut-off); inactive = mostly below about 34%. The sample as a whole holds a higher share of actives than the screen did.
# Test: inhibition of NOD1-driven NF-kB reporter – cell-based, luminescence, uHTS, primary screen (AID 1578);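 note: HEK-293T reporter cells stimulated with the NOD1 agonist gamma-tri-DAP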
# Conditions: NOD1-driven NF-kB luciferase reporter cells, at 4 µM, active compounds read high
row,Compound,inhibition
1,CC(/C=N/n1cnnc1)=C\c1ccccc1,-1% (inactive)
2,Cn1cnc([N+](=O)[O-])c1Sc1nnc(-c2cccnc2)n1C,-5.6% (inactive)
3,Oc1ccc(NC(=S)N=Nc2c(O)[nH]c3ccccc23)cc1,-25.5% (inactive)
4,CC1=NN(c2cccc(C(=O)O)c2)C(=O)/C1=C\C=C/c1ccccc1,58.9% (active)
5,O=C(Nc1cccnc1)c1cc(-c2ccc(Br)cc2)nc2ccccc12,-14.6% (inactive)
6,CN(C)CCCn1c(N)c(C#N)c2nc(C#N)c(C#N)nc21,76.3% (active)
7,CC(=O)NCc1cc(-c2ccc(Cl)cc2)no1,-35.1% (inactive)
8,CCn1c(SCC(=O)Nc2nc(-c3ccc(C)cc3)cs2)nnc1-c1ccccc1,31% (inactive)
9,O=C(/C=C/c1cccc(OCc2ccccc2)c1)c1cccnc1,36.4% (inactive)
10,Nc1c(N2CCN(c3ccccc3)CC2)c2ccccc2oc1=O,60.8% (active)
11,COc1ccccc1C1CCN(Cc2ccc(C)cc2)CC1,4.9% (inactive)
12,O=C(NCC(=O)N(c1cccc(F)c1)C(C(=O)NC1CCCC1)c1ccco1)c1ccco1 (centres undefined),-35.9% (inactive)
13,CCOC(=O)CC(NC(=O)c1ccco1)c1ccccc1Cl (centres undefined),-14.8% (inactive)
14,CCOC(=O)N1CCN(C(=O)c2cc3cc(OC)c(OC)cc3[nH]2)CC1,-3.4% (inactive)
15,O=c1[nH]c2ccc(Cl)cc2c(-c2ccccc2)c1SC(=S)N1CCCCC1,47% (inactive)
16,O=C(Nc1ccccc1)c1cc2ccc3ccccc3c2s1,-10.5% (inactive)
17,Cc1nc(-c2ccc(C(=O)Nc3cccc(F)c3)cc2)cs1,26.3% (inactive)
18,Cc1cc(C)n(C(=O)c2ccc(C)c(Br)c2)n1,-2.6% (inactive)
19,O=[N+]([O-])c1cc([N+](=O)[O-])c(Oc2ccc(Cl)c3cccnc23)cc1NN1CCCCC1,44.7% (active)
20,Cc1ccc(NC(=O)CN(C)C(=O)/C=C/c2cccc(F)c2)cc1,-1.6% (inactive)
21,CCN1CCN(Cc2ccc(NC(=O)c3ccc(C)c(NC(=O)c4nccn4C)c3)cc2C(F)(F)F)CC1,7.7% (inactive)
22,Cc1cccc(C(=O)N2CCN=C2SCc2ccc([N+](=O)[O-])cc2)c1,41.9% (active)
23,O=C(CSc1nnc(Cc2ccccc2)o1)NC1CCCCC1,-2.8% (inactive)
24,Cc1ccccc1NC(=O)CSc1ccc(-c2cccnc2)nn1,-33.1% (inactive)
25,CCC(C(=O)NC1CC(C)(C)NC(C)(C)C1)c1ccccc1 (centres undefined),-18.7% (inactive)

row,Compound,inhibition
1,C[C@@H]1NC(=O)[C@H](CCC(=O)O)NC(=O)c2cc([N+](=O)[O-])cc(F)c2NCCC[C@@H](C(N)=O)NC1=O,-18.8% (inactive)
2,CCn1cc(C(=O)NCc2cccc(F)c2)c(=O)c2cc(F)c(N3CCN(C(=O)c4ccco4)CC3)cc21,0.3% (inactive)
3,O=C(OCCN=C1NS(=O)(=O)c2ccccc21)c1ccccc1F,31.5% (inactive)
4,CCOc1ccc(N2CC(C(=O)Nc3nnc(C4CCCCC4)s3)CC2=O)cc1 (centres undefined),-28.2% (inactive)
5,NC(=O)C1CCN(Cc2ccc(OCc3ccccc3)cc2)CC1,-29.8% (inactive)
6,Cc1nc(N2CCN(C(=O)CCC(=O)O)CC2)c2c(C)c(C)sc2n1,-16.7% (inactive)
7,Cc1cc(/C=N/n2c(COc3ccccc3C)nc3ccccc3c2=O)c(O)c([N+](=O)[O-])c1,15% (inactive)
8,CCC(=O)NC(c1cccs1)c1cc(Cl)c2cccnc2c1O (centres undefined),32.2% (inactive)
9,Cc1c(C(=O)N2CCN(c3ccccc3F)CC2)oc2c1C(=O)CC(C)(C)C2,0% (inactive)
10,COc1ccccc1Oc1ccnc2cc(Cl)ccc12,27.5% (inactive)
11,COc1ccc(CC(=O)Nc2c3c(nn2C(C)(C)C)CS(=O)C3)cc1 (centres undefined),-19.6% (inactive)
12,Cc1ccc(C)c(NC(=O)CCN2CC(C)OC(C)C2)c1 (centres undefined),-8.9% (inactive)
13,CCOC(=O)CSc1nc2c(sc(=S)n2Cc2ccco2)c(=O)n1-c1ccc(F)cc1,14.1% (inactive)
14,COc1ccc(NC(=S)N2c3ccccc3CC2C)cc1OC (centres undefined),30.4% (active)
15,Cc1oc2c(Cl)c(Cl)c(O)c(CN(C)C)c2c1C(=O)c1ccc(Cl)cc1,65.8% (active)
16,Cn1c(SCC(=O)NCC2CCCO2)nc2c(c1=O)SCC2 (centres undefined),-11.7% (inactive)
17,CCOC(=O)c1c(C)[nH]c(C(=O)O)c1C,7.9% (inactive)
18,O=c1oc2ccccc2cc1-c1cn2ccccc2n1,64.7% (active)
19,O=c1c2nnn(-c3cccc(F)c3)c2ncn1Cc1ccccn1,-4.3% (inactive)
20,COc1ccc(N(C)C(=O)c2cnc(N3CCN(c4ncccn4)CC3)c3ccccc23)cc1,-20% (inactive)
21,CCOC(=O)NC(=O)/C(C#N)=N\Nc1cccc(OC)c1,-43% (inactive)
22,C/C(Nc1ccccc1)=C(/C#N)C(N)=O,-14.6% (inactive)
23,c1ccc(-n2c(SCC3CCCCO3)nnc2-c2cnccn2)cc1 (centres undefined),11.8% (inactive)
24,COc1ccc(C2=NN(S(C)(=O)=O)C(c3cccs3)C2)cc1 (centres undefined),-16.2% (inactive)
25,COc1ccc(CSc2nc(C)[nH]c2[N+](=O)[O-])cc1[N+](=O)[O-],-4.2% (inactive)

row,Compound,inhibition
1,O=C(N/N=C/c1coc2ccc(Cl)cc2c1=O)c1cc(O)cc(O)c1,31.6% (inactive)
2,CCN(CC(=O)Nc1ccc(NC(C)=O)cc1)C(=O)/C=C/c1cn(-c2ccccc2)nc1-c1ccc(C)cc1,15.8% (inactive)
3,CC(C)N(C(=O)CSc1nnc(NC(=O)C2CCC2)s1)C(C)C,-7.8% (inactive)
4,O=C(CCCOc1ccccc1)Nc1nncs1,2.6% (inactive)
5,Cc1cc(C)cc(NC(=O)C2C3C=CC(O3)C2C(=O)O)c1 (centres undefined),-15.9% (inactive)
6,CC(Oc1ccc(Cl)cc1Cl)c1nc(-c2ccc(NC(=O)c3ccncc3)cc2)no1 (centres undefined),42.3% (active)
7,NC(=O)c1cc(-c2csc(NCCc3ccccc3)n2)ccc1O,-52.8% (inactive)
8,N#C/C(=C\c1ccc(Sc2nc3ccccc3[nH]2)o1)c1ccccc1,65.2% (inactive)
9,CCOC(=O)C(C)NC(=O)c1cn(-c2ccc(OC)cc2)c(=O)c2ccccc12 (centres undefined),1.9% (inactive)
10,Cc1nc(NC(=O)c2ccccc2)sc1C,-84.9% (inactive)
11,COc1ccc(S(=O)(=O)NN(C)c2nc(C(F)(F)F)nc3ccccc23)cc1,-27.6% (inactive)
12,CN(CCOCCOc1ccc(Cl)cc1Br)Cc1ccccc1,-30.1% (inactive)
13,C(=N\Nc1ccc2ccccc2n1)/c1ccc2c(c1)OCCO2,71.8% (active)
14,CC1CCN(CC(=O)n2c3c(c4ccccc42)CCCC3)CC1,7.8% (inactive)
15,CN(C)CCC1Sc2ccccc2Oc2ccccc21 (centres undefined),-13.4% (inactive)
16,CC(C)NC(=O)C(=O)NCCN1CCN(C(=O)c2ccc(C(C)(C)C)cc2)CC1,-31.9% (inactive)
17,Cc1ccc(S(=O)(=O)NC(=NC(C)C)c2ccccc2)cc1,-28.2% (inactive)
18,O=C(Cc1ccc(Br)cc1)OCC(=O)N1CCc2ccccc2C1,-12.8% (inactive)
19,O=C(NCCNC(=O)c1ccccc1)c1ccccc1,-9.5% (inactive)
20,Cc1nn(C)c(Nc2ccc(Br)cc2)c1Br,44.9% (active)
21,Cc1cccc(-c2nc3c(c(SCC(N)=O)n2)CCCC3)c1,-10.2% (inactive)
22,Cc1cc(C)n(C(=O)/C(C#N)=N\Nc2ccccc2[N+](=O)[O-])n1,-30.2% (inactive)
23,Cc1nnc(NC(=O)c2sc3ccccc3c2Cl)s1,-46.1% (inactive)
24,COc1ccc2c(c1OC)C(=O)N(c1cccc(C(F)(F)F)c1)C2,-67.5% (inactive)
25,O=C(Nc1ccc(Cl)cc1)c1cc2c(cc1O)[nH]c1ccccc12,43.7% (active)

row,Compound,inhibition
1,Cc1ccccc1C(=O)N1CCN(c2ccc(NC(=O)c3ccc4c(c3)OCO4)cc2)CC1,3% (inactive)
2,CCc1cccc2c(C(=O)COC(=O)C3=NNC(=O)CC3)c[nH]c12,-12.4% (inactive)
3,Cc1cc(C)n(-c2nc3ccccc3c(=O)n2OCC#N)n1,109% (active)
4,Cc1ccc(C(=O)Nc2cccc(C(=O)NCc3ccccc3)c2)cc1,-41.3% (inactive)
5,Cc1cccc(C)c1NC(=O)CSc1nnc([C@@H]2CCCN2C(=O)OC(C)(C)C)o1,-0.7% (inactive)
6,O=C(O)c1ccc2nc(-c3ccccc3)sc2c1,26.5% (inactive)
7,C/C(=N\NC(=O)c1cccc(Br)c1)c1cccc(NC(=O)c2ccc(C)o2)c1,-55.5% (inactive)
8,CC(=O)Nc1ccc(S(=O)(=O)N2CCC(C(=O)NCCC(=O)Nc3ccccc3)CC2)cc1,-17.6% (inactive)
9,O=C(c1ccc(Cl)cc1)N1CCCCC(Sc2nnc(-c3ccc4c(c3)OCO4)o2)C1=O (centres undefined),57.8% (active)
10,COc1ccc(OC)c(C(=O)NC2CC(C)(C)Cc3c2cnn3-c2ccccc2)c1 (centres undefined),53.9% (active)
11,CC1(C)C2C/C(=N\O)C(C)(/[N+]([O-])=C/c3cccc([N+](=O)[O-])c3)CC21 (centres undefined),62.4% (active)
12,CCOc1ccc(NC(=O)CN(C)c2nnnn2-c2ccccc2)cc1OCC,39% (inactive)
13,COC(=O)c1ccc(N2CCN(S(=O)(=O)c3ccccc3)CC2)c([N+](=O)[O-])c1,-18.3% (inactive)
14,Fc1ccc(C2NCCn3cccc32)cc1 (centres undefined),25.8% (inactive)
15,O=C(Nc1cccc(NC(=O)c2cccs2)c1)c1ccc([N+](=O)[O-])o1,36.9% (active)
16,O=C(COc1ccc(Cl)cc1Cl)Nc1ccccc1NS(=O)(=O)c1cccs1,38.6% (inactive)
17,Cc1nccn1CCCNC(=O)C1CCC(=O)N(Cc2ccccc2F)C1 (centres undefined),-13.5% (inactive)
18,Cc1ccnc(NC(=O)Nc2cccc(F)c2)n1,-65.5% (inactive)
19,CCC/C(O)=C1\C(=O)CCCC1=NCCc1c(C)[nH]c2ccc(C)cc12,-7.7% (inactive)
20,CCN(CC)CC1CCCCN1CC(=O)N1c2ccccc2C(=O)Nc2cccnc21 (centres undefined),5.4% (inactive)
21,CCCCc1nc(NCCO)c(C#N)c2c1CCCC2,-8.5% (inactive)
22,CN(C)S(=O)(=O)c1ccc(Oc2ccccc2)cc1,-4.6% (inactive)
23,CCOC(=O)C1CCN(C(=O)CCc2ccc(S(=O)(=O)NC(C)C)cc2)CC1,-6.7% (inactive)
24,Cc1[nH][nH]c(=O)c1C(c1c(C)[nH][nH]c1=O)c1cn(Cc2ccccc2Cl)c2ccccc12,83.9% (active)

# — PubChem BioAssay AID1578 (Sanford-Burnham Center for Chemical Genomics, 2009)
